In article PMC11574364 one finds binding signal data, which are given here for 6 sequences.

Among the targets are HUR (Homo sapiens, UniProt Q15717); PABPC4L (Homo sapiens, UniProt P0CB38); snRNP B2 (Homo sapiens, UniProt P08579); YTHDC1 (Homo sapiens, UniProt Q96MU7); snRNP A (Homo sapiens, UniProt P09012); SLIRP (Homo sapiens, UniProt Q9GZT3); SF3B6 (Homo sapiens, UniProt Q9Y3B4); SFRS9 (Homo sapiens, UniProt Q13242).
Assay in all cases: protein domain microarray probed with biotinylated miRNA; Domain array: 20 mM Tris-HCl pH 7.4, 200 mM KCl, 0.2 mM EDTA, 0.05% NP40, 2 ug/ul heparin, overnight 4 C. ORF array: PBS pH 7.0 with RNase inhibitor, 100 ng RNA; high values mean tight binding
Common to all, as to settings: ssRNA

Sequence of HUR (Q15717 whole entry, the tested form may be a part): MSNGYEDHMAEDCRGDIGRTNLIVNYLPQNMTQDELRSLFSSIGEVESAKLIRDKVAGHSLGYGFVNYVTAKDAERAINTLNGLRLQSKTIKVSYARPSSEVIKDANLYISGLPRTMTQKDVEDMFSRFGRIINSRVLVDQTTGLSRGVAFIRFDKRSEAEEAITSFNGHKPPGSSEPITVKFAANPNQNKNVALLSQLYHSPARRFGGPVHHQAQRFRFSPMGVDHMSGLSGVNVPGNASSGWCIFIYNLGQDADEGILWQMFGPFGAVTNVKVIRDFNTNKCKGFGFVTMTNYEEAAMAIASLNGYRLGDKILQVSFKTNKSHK
Sequence of snRNP A (P09012 whole entry, the tested form may be a part): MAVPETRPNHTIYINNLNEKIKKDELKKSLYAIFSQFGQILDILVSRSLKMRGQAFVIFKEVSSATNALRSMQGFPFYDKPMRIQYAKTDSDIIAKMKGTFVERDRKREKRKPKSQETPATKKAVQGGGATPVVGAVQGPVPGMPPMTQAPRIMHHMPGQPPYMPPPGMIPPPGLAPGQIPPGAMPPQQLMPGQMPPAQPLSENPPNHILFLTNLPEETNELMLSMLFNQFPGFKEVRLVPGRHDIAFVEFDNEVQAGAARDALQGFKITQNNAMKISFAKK
Sequence of SF3B6 (Q9Y3B4 whole entry, the tested form may be a part): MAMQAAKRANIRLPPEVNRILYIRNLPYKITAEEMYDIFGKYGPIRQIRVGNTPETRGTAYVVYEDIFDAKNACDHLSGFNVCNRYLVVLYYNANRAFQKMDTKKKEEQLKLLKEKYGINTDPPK
Sequence of SFRS9 (Q13242 whole entry, the tested form may be a part): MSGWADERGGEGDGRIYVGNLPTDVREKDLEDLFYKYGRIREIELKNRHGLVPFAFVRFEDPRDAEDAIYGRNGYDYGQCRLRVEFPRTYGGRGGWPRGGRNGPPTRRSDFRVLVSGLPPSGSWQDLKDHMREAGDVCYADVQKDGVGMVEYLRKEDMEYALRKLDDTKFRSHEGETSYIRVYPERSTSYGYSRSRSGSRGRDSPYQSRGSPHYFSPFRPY
Sequence of snRNP B2 (P08579 whole entry, the tested form may be a part): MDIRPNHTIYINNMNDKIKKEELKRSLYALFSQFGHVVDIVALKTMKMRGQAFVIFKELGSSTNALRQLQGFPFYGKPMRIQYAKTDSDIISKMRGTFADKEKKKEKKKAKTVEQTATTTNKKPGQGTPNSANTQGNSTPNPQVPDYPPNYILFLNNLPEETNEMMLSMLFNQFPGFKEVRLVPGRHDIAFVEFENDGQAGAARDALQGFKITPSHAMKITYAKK
Sequence of PABPC4L (P0CB38 whole entry, the tested form may be a part): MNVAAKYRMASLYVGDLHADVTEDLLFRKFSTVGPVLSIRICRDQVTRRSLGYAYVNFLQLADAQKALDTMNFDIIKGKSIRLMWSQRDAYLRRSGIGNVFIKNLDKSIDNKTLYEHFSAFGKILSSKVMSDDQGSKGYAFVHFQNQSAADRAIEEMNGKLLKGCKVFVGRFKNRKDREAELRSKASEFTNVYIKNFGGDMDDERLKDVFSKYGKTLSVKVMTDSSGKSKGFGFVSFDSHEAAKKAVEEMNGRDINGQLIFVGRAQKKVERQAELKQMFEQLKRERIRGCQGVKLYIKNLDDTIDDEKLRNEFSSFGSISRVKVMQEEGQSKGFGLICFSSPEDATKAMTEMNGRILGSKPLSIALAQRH

With AGAGGUAGUAGGUUGCAUAGUU, the binding signal in the test with HUR is 1350 ± 50 fluorescence intensity; with PABPC4L, 466 ± 20.9 fluorescence intensity; in the test with snRNP B2, 147 ± 5.66 fluorescence intensity; with YTHDC1, 80.4 ± 1.63 fluorescence intensity; with snRNP A it was 342 ± 6.74 fluorescence intensity; with SLIRP, 104 ± 2.51 fluorescence intensity. Moreover, the binding signal with SF3B6 turned out to be 117.8 ± 0.707 fluorescence intensity; with SFRS9, 273 ± 31 fluorescence intensity.
For UGAGGUAGUAGGUUGUGUGGUU, the binding signal with HUR turned out to be 1300 ± 85.7 fluorescence intensity; with PABPC4L, 523 ± 82.5 fluorescence intensity; with snRNP B2, 296 ± 33.8 fluorescence intensity; with YTHDC1, 179 ± 8.44 fluorescence intensity; with snRNP A, 236.6 ± 1.37 fluorescence intensity; with SLIRP, 232 ± 20.1 fluorescence intensity. For the same sequence, the binding signal with SF3B6 was 282 ± 3.13 fluorescence intensity; with SFRS9, 580 ± 35.6 fluorescence intensity.
Consider UGAGGUAGUAGGUUGUAUAGUU, for which the binding signal with HUR was 477 ± 14 fluorescence intensity; with PABPC4L, 129 ± 51.7 fluorescence intensity; with snRNP B2, 43.98 ± 0.219 fluorescence intensity; with YTHDC1, 25.3 ± 0.502 fluorescence intensity; with snRNP A, 28 ± 0.686 fluorescence intensity; with SLIRP, 32.41 ± 0.262 fluorescence intensity. Further, the results for the binding signal with SF3B6 and with SFRS9 were 31.6 ± 1.95 fluorescence intensity and 37.9 ± 10.5 fluorescence intensity, respectively.
Regarding CAGUGCAAUGAUGAAAGGGCAU, the binding signal with HUR is 652.6 ± 4.58 fluorescence intensity; with PABPC4L, 380 ± 28.5 fluorescence intensity; in the test with snRNP B2, 164 ± 16.3 fluorescence intensity; with YTHDC1, 64.9 ± 3.94 fluorescence intensity; in the test with snRNP A, 224 ± 14.6 fluorescence intensity; with SLIRP it was 55.4 ± 6.36 fluorescence intensity. The binding signal came to 58.7 ± 1.9 fluorescence intensity with SF3B6 and 370 ± 18.4 fluorescence intensity with SFRS9.
As for UGAGGUAGUAGGUUGUAUGGUU, the binding signal with HUR was 1165 ± 9.92 fluorescence intensity; with PABPC4L it was 506 ± 42.2 fluorescence intensity; in the test with snRNP B2, 184 ± 4.53 fluorescence intensity; with YTHDC1, 122.4 ± 0.332 fluorescence intensity; with snRNP A it was 372 ± 10.2 fluorescence intensity; in the test with SLIRP, 107 ± 4.07 fluorescence intensity. In addition, the binding signal worked out at 136 ± 26.8 fluorescence intensity with SF3B6 and 343 ± 5.06 fluorescence intensity with SFRS9.
Consider UAGCUUAUCAGACUGAUGUUGA, for which the binding signal in the test with HUR stood at 219 ± 16.5 fluorescence intensity; with snRNP B2 it was 24.4 ± 2.86 fluorescence intensity; with snRNP A, 25.3 ± 14.1 fluorescence intensity; with SLIRP it was 24.4 ± 1.37 fluorescence intensity; with SFRS9 it was 54.9 ± 6.63 fluorescence intensity.
